Reference: PubChem BioAssay (NCI)
About 83,000 compounds went through this panel and 20% of them were active in at least one assay; those are over-represented in the sample as a whole.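 48-hour exposure, single concentration, 96-well plates; percent growth endpoint where 0 means no net growth. Active: below 10.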 The source made the active and inactive calls.

Assays:
Assay in all cases: NCI-60 one-dose screen, 48 h (100 = growth as untreated, 0 = no growth, -100 = all killed)
Details in all cases: 10 µM unless noted
SR leukemia = system: SR leukemia
RPMI-8226 leukemia = system: RPMI-8226 leukemia
OVCAR-8 ovarian = system: OVCAR-8 ovarian
OVCAR-5 ovarian = system: OVCAR-5 ovarian
OVCAR-4 ovarian = system: OVCAR-4 ovarian
SK-OV-3 ovarian = system: SK-OV-3 ovarian
IGROV1 ovarian = system: IGROV1 ovarian
OVCAR-3 ovarian = system: OVCAR-3 ovarian
HS 578T breast = system: HS 578T breast
NCI/ADR-RES ovarian = system: NCI/ADR-RES ovarian

Measured: growth

CCOC(=O)C(CCN(C)C)c1ccccc1 (stereo not given)
inactive: SR leukemia 97.8% | RPMI-8226 leukemia 98.2% | OVCAR-8 ovarian 111% | OVCAR-5 ovarian 88.7% | OVCAR-4 ovarian 100% | SK-OV-3 ovarian 104% | IGROV1 ovarian 104% | OVCAR-3 ovarian 96.4% | HS 578T breast 98% | NCI/ADR-RES ovarian 103%

O=C(NCCCCO)c1cncnc1Nc1ccc2c(ccn2Cc2cccc(F)c2)c1
inactive: SR leukemia 93.4% | RPMI-8226 leukemia 95.3% | OVCAR-8 ovarian 101% | OVCAR-5 ovarian 86.3% | OVCAR-4 ovarian 100% | SK-OV-3 ovarian 89.8% | IGROV1 ovarian 88.1% | OVCAR-3 ovarian 98.5% | HS 578T breast 94.1% | NCI/ADR-RES ovarian 91.3%

CN(C)CCCn1c2c(c3ccncc3c1=O)C(=O)c1ccccc1-2
active: SR leukemia -26% | RPMI-8226 leukemia -22.7% | OVCAR-8 ovarian 0.796% | OVCAR-5 ovarian 0.243% | OVCAR-4 ovarian -8.01% | IGROV1 ovarian 0.297% | OVCAR-3 ovarian -12.3% | NCI/ADR-RES ovarian -23.5%
inactive: SK-OV-3 ovarian 34.8% | HS 578T breast 19.8%

O=C(/C=C/C12c3ccccc3C(c3ccccc31)C1C(=O)NC(=O)C12)c1ccco1 (stereo not given)
active: RPMI-8226 leukemia -7.21% | OVCAR-8 ovarian 5.8%
inactive: SR leukemia 13% | OVCAR-5 ovarian 44.3% | OVCAR-4 ovarian 53.4% | SK-OV-3 ovarian 42.7% | IGROV1 ovarian 26.5% | OVCAR-3 ovarian 11.7% | HS 578T breast 31.4% | NCI/ADR-RES ovarian 42.3%

CCn1cc(C(=O)O)c(=O)c2cc(F)c(N3CCN(CC(=O)Nc4ccccc4)C(C)C3)c(F)c21 (stereo not given)
inactive: SR leukemia 109% | RPMI-8226 leukemia 102% | OVCAR-8 ovarian 98.3% | OVCAR-5 ovarian 98.3% | OVCAR-4 ovarian 82.4% | SK-OV-3 ovarian 90.7% | IGROV1 ovarian 103% | OVCAR-3 ovarian 104% | HS 578T breast 91.1% | NCI/ADR-RES ovarian 96.7%

O=C(Nc1cc(Cl)ccc1O)c1ccccc1Nc1ccnc(C(F)(F)F)c1
active: SR leukemia -26.3% | RPMI-8226 leukemia -21.5% | IGROV1 ovarian 1.77% | OVCAR-3 ovarian -6.87% | HS 578T breast -2.86% | NCI/ADR-RES ovarian -2.27%
inactive: OVCAR-8 ovarian 10.6% | OVCAR-5 ovarian 68.6% | OVCAR-4 ovarian 19.8% | SK-OV-3 ovarian 49.9%

CS(=O)/C(C#N)=C\C=C\c1cccc(Cl)c1 (stereo not given)
active: SR leukemia 6.39% | RPMI-8226 leukemia 2.54% | NCI/ADR-RES ovarian -44.1%
inactive: OVCAR-8 ovarian 26.3% | OVCAR-5 ovarian 34.1% | OVCAR-4 ovarian 34.7% | SK-OV-3 ovarian 43.7% | IGROV1 ovarian 23.4% | OVCAR-3 ovarian 10.6% | HS 578T breast 43.2%

Cc1ccc(C2CC(c3cccc(Nc4ccncc4)c3)=Nc3c(N)nc(N)nc3N2)cc1 (stereo not given)
inactive: RPMI-8226 leukemia 44.9% | OVCAR-8 ovarian 38% | OVCAR-5 ovarian 95.5% | OVCAR-4 ovarian 81.2% | SK-OV-3 ovarian 97.9% | IGROV1 ovarian 42.4% | OVCAR-3 ovarian 82.1% | HS 578T breast 80% | NCI/ADR-RES ovarian 101%
active: SR leukemia -4.18%

CCn1cc(C(=O)N/N=C/c2cccc(F)c2)c(=O)c2cc(F)c(N3CCNC(C)C3)c(F)c21 (stereo not given)
inactive: OVCAR-5 ovarian 90.2% | OVCAR-4 ovarian 23.8% | SK-OV-3 ovarian 108% | IGROV1 ovarian 69.4% | HS 578T breast 81.3% | NCI/ADR-RES ovarian 78.3%
active: SR leukemia -29.2% | RPMI-8226 leukemia -42.2% | OVCAR-8 ovarian -5.39% | OVCAR-3 ovarian -83.3%

CCN(CC)c1ccc(-c2cc(-c3cc(OC)c(OC)c(OC)c3)nc(N3CCC(O)CC3)c2C#N)cc1
active: RPMI-8226 leukemia -11.8% | OVCAR-5 ovarian 2.43% | SK-OV-3 ovarian -5.1% | IGROV1 ovarian 2.12% | OVCAR-3 ovarian -58.6% | HS 578T breast -13.8% | NCI/ADR-RES ovarian 5.08%
inactive: SR leukemia 12% | OVCAR-8 ovarian 10.6% | OVCAR-4 ovarian 40.5%

Cc1ccccc1N1CCN(C(=S)c2ccccc2)CC1
inactive: SR leukemia 104% | RPMI-8226 leukemia 115% | OVCAR-8 ovarian 96.4% | OVCAR-5 ovarian 93.4% | OVCAR-4 ovarian 90.6% | SK-OV-3 ovarian 98.1% | IGROV1 ovarian 57.2% | OVCAR-3 ovarian 108% | HS 578T breast 106% | NCI/ADR-RES ovarian 102%

CCN1C(=O)N(CC)C2C1NN=c1s/c(=C\c3ccc(OC)cc3)c(=O)n12 (stereo not given)
inactive: SR leukemia 12.1% | RPMI-8226 leukemia 20.6% | OVCAR-5 ovarian 29.4% | OVCAR-4 ovarian 46.3% | SK-OV-3 ovarian 40.5% | IGROV1 ovarian 19.6% | HS 578T breast 21.6%
active: OVCAR-8 ovarian -2.81% | OVCAR-3 ovarian -16.5% | NCI/ADR-RES ovarian 0.931%

Cc1c(C(C)(C)O)cn2ncnc(Oc3ccc(NC(=O)Nc4ccc(Cl)c(C(F)(F)F)c4)c(F)c3)c12
active: SR leukemia 8.9%
inactive: RPMI-8226 leukemia 49.9% | OVCAR-8 ovarian 70.7% | OVCAR-5 ovarian 134% | OVCAR-4 ovarian 37.5% | SK-OV-3 ovarian 95.6% | IGROV1 ovarian 57.3% | OVCAR-3 ovarian 47.6% | HS 578T breast 80.9% | NCI/ADR-RES ovarian 68%

Cc1nn(C)c2ncnc(N/N=C/c3cccc(O)c3O)c12
inactive: OVCAR-8 ovarian 18.2% | OVCAR-5 ovarian 41.8% | OVCAR-4 ovarian 22% | IGROV1 ovarian 15.4% | OVCAR-3 ovarian 25.5% | HS 578T breast 52.3% | NCI/ADR-RES ovarian 11.9%
active: SR leukemia 7.79% | RPMI-8226 leukemia -8.14% | SK-OV-3 ovarian 9.76%

COc1ccc(C(=O)C/C(=C\c2ccc(O)c(OC)c2)C(=O)NN)cc1
inactive: SR leukemia 26.9% | RPMI-8226 leukemia 80.3% | OVCAR-8 ovarian 80.7% | OVCAR-5 ovarian 105% | OVCAR-4 ovarian 101% | SK-OV-3 ovarian 79.9% | IGROV1 ovarian 82.6% | OVCAR-3 ovarian 87.6% | HS 578T breast 101% | NCI/ADR-RES ovarian 74.8%

N#Cc1ccc(/C=C/c2cn(-c3ccccc3)nc2-c2cccc([N+](=O)[O-])c2)cc1
inactive: SR leukemia 66.5% | RPMI-8226 leukemia 74.8% | OVCAR-8 ovarian 44.1% | OVCAR-5 ovarian 64.2% | OVCAR-4 ovarian 33.1% | SK-OV-3 ovarian 69.8% | IGROV1 ovarian 51.2% | OVCAR-3 ovarian 70% | HS 578T breast 76.2% | NCI/ADR-RES ovarian 62.8%

CC1SC(c2ccccc2O)N(NC(=O)CCC(=O)c2nc3ncccc3[nH]2)C1=O (stereo not given)
inactive: SR leukemia 109% | RPMI-8226 leukemia 93.1% | OVCAR-8 ovarian 97% | OVCAR-5 ovarian 107% | OVCAR-4 ovarian 92.8% | SK-OV-3 ovarian 92.3% | IGROV1 ovarian 70.1% | OVCAR-3 ovarian 97% | HS 578T breast 90.2% | NCI/ADR-RES ovarian 89.6%

Nc1nc(C(=O)N/N=C/c2ccc(F)cc2)nn1-c1ccc(S(N)(=O)=O)cc1
inactive: SR leukemia 98.5% | RPMI-8226 leukemia 91% | OVCAR-8 ovarian 97.5% | OVCAR-5 ovarian 104% | OVCAR-4 ovarian 98.4% | SK-OV-3 ovarian 105% | IGROV1 ovarian 91.5% | OVCAR-3 ovarian 102% | HS 578T breast 101% | NCI/ADR-RES ovarian 98.3%

CN1C(=O)/C(=C/c2ccc(C(=O)Nc3ncc(Cc4cc(Cl)ccc4Cl)s3)cc2)SC1=S
inactive: SR leukemia 63.9% | RPMI-8226 leukemia 57% | OVCAR-8 ovarian 80.8% | OVCAR-5 ovarian 70.7% | OVCAR-4 ovarian 57% | SK-OV-3 ovarian 71.1% | IGROV1 ovarian 56.9% | OVCAR-3 ovarian 80.1% | HS 578T breast 80.9% | NCI/ADR-RES ovarian 70.2%

O=C1Nc2ccc(Cl)cc2/C1=C/c1ccc[nH]1
inactive: SR leukemia 50.4% | RPMI-8226 leukemia 101% | OVCAR-8 ovarian 102% | OVCAR-5 ovarian 83.7% | OVCAR-4 ovarian 44.3% | SK-OV-3 ovarian 117% | IGROV1 ovarian 58.2% | OVCAR-3 ovarian 90.5% | HS 578T breast 114% | NCI/ADR-RES ovarian 112%

COc1ccc(Oc2ccc(/C=C/C(=O)c3ccc(OC)c(OC)c3)cc2)cc1
inactive: SR leukemia 50.9% | RPMI-8226 leukemia 54.7% | OVCAR-8 ovarian 73.8% | OVCAR-5 ovarian 112% | OVCAR-4 ovarian 62.8% | SK-OV-3 ovarian 97.3% | IGROV1 ovarian 85.5% | OVCAR-3 ovarian 86.7% | HS 578T breast 88.2% | NCI/ADR-RES ovarian 83.4%

CC(C)(C)OC(=O)CN1CCc2c(sc3ncnc(N4CCN(c5ccc(F)cc5)CC4)c23)C1
inactive: SR leukemia 79.8% | RPMI-8226 leukemia 57.7% | OVCAR-8 ovarian 73.2% | OVCAR-5 ovarian 82.8% | OVCAR-4 ovarian 85.5% | SK-OV-3 ovarian 102% | IGROV1 ovarian 89.8% | OVCAR-3 ovarian 90.5% | HS 578T breast 70.4% | NCI/ADR-RES ovarian 79.7%

Cc1c(O)cc(-c2cnc(N/N=C/c3ccccc3)s2)c(O)c1C
inactive: SR leukemia 95.3% | RPMI-8226 leukemia 51.5% | OVCAR-8 ovarian 84.4% | OVCAR-5 ovarian 110% | OVCAR-4 ovarian 63.5% | SK-OV-3 ovarian 102% | IGROV1 ovarian 83.8% | OVCAR-3 ovarian 95.5% | HS 578T breast 91.2% | NCI/ADR-RES ovarian 93.6%

C=CC(=O)Nc1cccc(Oc2nccc(Nc3nnc(-c4ccc(Br)cc4)s3)n2)c1
inactive: SR leukemia 89.3% | RPMI-8226 leukemia 87.4% | OVCAR-8 ovarian 98.5% | OVCAR-5 ovarian 95.4% | OVCAR-4 ovarian 86.4% | SK-OV-3 ovarian 91% | IGROV1 ovarian 101% | OVCAR-3 ovarian 102% | HS 578T breast 93.4% | NCI/ADR-RES ovarian 99.8%

N=C(N)c1ccc(OCCSCCOc2ccc(C(=N)N)cc2)cc1
inactive: SR leukemia 73.1% | RPMI-8226 leukemia 73.9% | OVCAR-8 ovarian 64% | OVCAR-5 ovarian 77.6% | OVCAR-4 ovarian 64.7% | SK-OV-3 ovarian 82% | IGROV1 ovarian 93.3% | OVCAR-3 ovarian 86.4% | HS 578T breast 85.4% | NCI/ADR-RES ovarian 97.7%
